Hits are enriched below; roughly 7.6% of the tested compounds scored in any of these assays.
Cy5 interf NS3h: enhances or quenches Cy5 fluorescence in NS3h assay. Cy5-dT15 DNA with NS3h, fluorescence interference; actives lie on both sides; signal over control mean, under 1 quenches. actives 6% (n = 16,000). fluorescence interference ratio at 100 µM;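 active = compound fluorescence over control fluorescence at most 0.8, a quencher, or at least a set upper limit, an enhancer; inactive = ratio between 0.8 and the set upper limit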
HCV NS3h FP: hepatitis C NS3 helicase inhibition, primary screen. NS3h Cy5-dT15 DNA binding, fluorescence polarization. inhibition, % at 100 µM. actives 1.6% (n = 16,000);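 active = inhibition above the average over every tested compound plus 3 SD, cut at about 40% in these data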
NS3h confirm: hepatitis C NS3 helicase inhibition, confirmation | shares compounds with HCV NS3h FP | NS3h binding to Cy5-dT15 DNA, fluorescence polarization | inhibition, % at 100 µM | actives 20% (n = 240);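 active = percent inhibition of 50% or more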
SSB-DNA FP CB: disrupts E. coli SSB binding to DNA in counter-screen; shares compounds with HCV NS3h FP; E. coli SSB binding Cy5-dT15, fluorescence polarization; inhibition, % at 100 µM; actives 40% (n = 240); AID 720486;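 active = inhibition of at least 50%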;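 note: displacers lower Cy5 polarization so higher inhibition means more SSB displaced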
Target sequence (P0AGE0 whole entry, looked up): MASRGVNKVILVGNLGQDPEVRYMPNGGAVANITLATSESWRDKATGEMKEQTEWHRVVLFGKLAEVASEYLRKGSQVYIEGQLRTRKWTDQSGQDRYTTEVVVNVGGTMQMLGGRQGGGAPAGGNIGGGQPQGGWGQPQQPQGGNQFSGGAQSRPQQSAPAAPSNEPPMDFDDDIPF
Cy5 SSB interf: Cy5 fluorescence interference in NS3h counter-screen | shares compounds with HCV NS3h FP | Cy5-dT15/E. coli SSB fluorescence interference; actives lie on both sides | fluorescence interference ratio at 100 µM | actives 8% (n = 240);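 active = fluorescence interference ratio at or above 1.2, signal boosting, or at or below 0.8, signal quenching; inactive = ratio between 0.8 and 1.2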
Cy5 interf conf: Cy5 fluorescence interference, confirmation counter-screen. shares compounds with HCV NS3h FP. Cy5-dT15 DNA/NS3h fluorescence interference counterscreen. fluorescence interference ratio at 100 µM, hits read low. actives 44% (n = 240). AID 720489;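 active = fluorescence interference ratio at or below 0.8 quencher or at or above a set limitenhancer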
Of the large screens only hits and unclear results are named; the others gave an inactive call (follow-up assays come after a bar, where shown).

CCOC(=O)c1ccc(-c2ccc(C(=O)Nc3ccc(-c4nc5ccccc5s4)c(O)c3)o2)cc1	none
O=C(CN(Cc1ccccc1)S(=O)(=O)c1ccccc1)NCc1ccncc1	none
O=C1C(=Cc2ccccc2Br)C(=O)c2ccccc21	HCV NS3h FP 74 | NS3h confirm 51 | SSB-DNA FP CB inactive | Cy5 SSB interf inactive | Cy5 interf conf inactive
CC(=O)NC1=NC(=O)/C(=C\c2ccc(C(C)(C)C)cc2)S1	none
NC(=O)SCC(=O)Nc1ccc(Br)cc1	none
COc1cc(C=C2C(=O)NC(=O)NC2=O)cc(I)c1OCc1ccc([N+](=O)[O-])cc1	Cy5 interf NS3h 0.48, HCV NS3h FP 54 | NS3h confirm inactive | SSB-DNA FP CB inactive | Cy5 SSB interf inactive | Cy5 interf conf 0.59
Cc1ccc(C)n1-c1ccc(CC(=O)O)cc1	HCV NS3h FP 84.9 | NS3h confirm 66.9 | SSB-DNA FP CB 96.4 | Cy5 SSB interf inactive | Cy5 interf conf inactive
Cc1ccc(N2C(=O)CC(N3CCN(c4ccc([N+](=O)[O-])cc4)CC3)C2=O)cc1 (stereo unspecified)	none
O=C(Nc1ccc(F)cc1)c1ccco1	none
O=C1NN(c2ccccc2)C(=O)/C1=C/c1ccc([N+](=O)[O-])o1	Cy5 interf NS3h 0.77, HCV NS3h FP 82 | NS3h confirm 52 | SSB-DNA FP CB 117 | Cy5 SSB interf inactive | Cy5 interf conf inactive
C=CCN1C(=O)NC(=O)/C(=C\c2ccccc2OCc2ccc([N+](=O)[O-])cc2)C1=O	Cy5 interf NS3h 0.49, HCV NS3h FP 58 | NS3h confirm inactive | SSB-DNA FP CB inactive | Cy5 SSB interf inactive | Cy5 interf conf 0.66
CCC(c1ccccc1)c1nnc(NC(=O)Nc2cccc(Cl)c2)s1 (stereo unspecified)	Cy5 interf NS3h 1.2, HCV NS3h FP 47 | NS3h confirm inactive | SSB-DNA FP CB inactive | Cy5 SSB interf inactive | Cy5 interf conf 0.74
O=C(c1ccccc1Br)N1CCN(c2ccc([N+](=O)[O-])cc2Cl)CC1	none
CCCC(C)NS(=O)(=O)c1ccc([N+](=O)[O-])cc1 (stereo unspecified)	none
O=C1NC(=O)C(=Cc2cc(Br)ccc2OCc2cccc3ccccc23)C(=O)N1	HCV NS3h FP 48.5 | NS3h confirm inactive | SSB-DNA FP CB 72.1 | Cy5 SSB interf inactive | Cy5 interf conf inactive
CC1CC(C)CN(C(=O)c2ccc(Cl)cc2)C1 (stereo unspecified)	none
CC(=O)c1ccc(NC(=S)NC(NC(=O)c2ccc(Br)cc2)C(Cl)(Cl)Cl)cc1 (stereo unspecified)	none
CCOC(=O)c1c(NC(=O)c2cccc(Cl)c2)sc(C(=O)Nc2ccc(OC)cc2OC)c1C	none
O=[N+]([O-])c1cccc(S(=O)(=O)NC2C3CC4CC(C3)CC2C4)c1 (stereo unspecified)	none
COc1ccc(C(=O)Nc2ccc(C)cc2C)cc1OC	none
